The values below come from PubChem BioAssay (NCATS).

Experiment [1] in a line: qHTS assay for small molecule antagonists of peroxisome proliferator-activated receptor delta signaling (AID 588535).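 Note: cells co-treated with a PPAR-delta agonist as stimulator during compound exposure.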 The settings on record: HEK293T PPARd-UAS-bla, beta-lactamase FRET ratio, 18 h; 460 nm channel. The method, boiled down: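 Reporter: UAS-bla under PPAR-delta response element, HEK293T host. Medium: 2% charcoal/dextran FBS. Dosing: titration, 18 hrs, 37 C. Detection: CCF4, 2 hrs RT, 405 ex/460 and 530 em.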

Experiment [2] deals with Peroxisome proliferator-activated receptor gamma (Homo sapiens) (UniProt P37231). Description: qHTS assay for small molecule agonists of peroxisome proliferator-activated receptor gamma signaling (AID 588536; active = well fitted curve in the direction sought with a large enough effect in the signal ratio, with a control signal flat, not every such curve was filed as active; the % refers to the signal ratio;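 note: 0% = DMSO basal wells and 100% = rosiglitazone at 2 µM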). The method in brief:
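Ratiometric blue/green fluorescence (405 nm excitation; 460 and 530 nm emission) from CCF4-loaded HEK293 reporter cells serves as signal. Exposure to test compounds lasts 16 h at 37 C in medium containing 1% charcoal/dextran-treated serum.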

Experiment [3] addresses Vitamin D3 receptor (Homo sapiens) (UniProt P11473). Description: qHTS assay for small molecule antagonists of vitamin D receptor signaling (AID 588541; calls by dose curve;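 note: receptor activated by calcitriol during compound treatment; series mostly up to about 77 µM; % is set by controls: 0 for no effect and ±100 for the full control effect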). The method in brief:
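VDR-UAS-bla HEK293T cells (2000/well, 2% charcoal-stripped FBS) were treated with titrated compounds plus 1-alpha,25-dihydroxyvitamin D3 (50 nM or 3 nM final) for 16 h at 37 C. CCF4 beta-lactamase fluorescence was read; Hill fits gave IC50.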
(In qHTS, concentration-response curves come from the screen itself.)

For experiment [4] the target is unchanged. In words: qHTS assay for small molecule agonists of vitamin D receptor signaling (AID 588543; calls by dose curve;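 note: 0% = DMSO basal and 100% = reference agonist control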). The method in brief:
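qHTS in agonist mode: compound titrations stimulate a VDR-driven β-lactamase reporter in HEK293T cells over 16 h at 37 °C. Response normalized to 50 nM 1α,25-dihydroxyvitamin D3 = 100%, DMSO = 0%; Hill fitting gives EC50 and maximal response.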

Experiment [5] is described as follows: qHTS assay for small molecule agonists of retinoid X receptor alpha signaling (AID 588544; calls by dose curve;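 for activation: 0% = DMSO basal wells and 100% = reference agonist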). The note with it: HEK293T RXRa-UAS-bla, beta-lactamase reporter, 18 h; 530 nm emission.
In experiment [6] the target is Retinoic acid receptor RXR-alpha (Homo sapiens) (UniProt P19793). The experiment is described as above.
Chain of Retinoic acid receptor RXR-alpha (Homo sapiens) (P19793 whole entry, looked up): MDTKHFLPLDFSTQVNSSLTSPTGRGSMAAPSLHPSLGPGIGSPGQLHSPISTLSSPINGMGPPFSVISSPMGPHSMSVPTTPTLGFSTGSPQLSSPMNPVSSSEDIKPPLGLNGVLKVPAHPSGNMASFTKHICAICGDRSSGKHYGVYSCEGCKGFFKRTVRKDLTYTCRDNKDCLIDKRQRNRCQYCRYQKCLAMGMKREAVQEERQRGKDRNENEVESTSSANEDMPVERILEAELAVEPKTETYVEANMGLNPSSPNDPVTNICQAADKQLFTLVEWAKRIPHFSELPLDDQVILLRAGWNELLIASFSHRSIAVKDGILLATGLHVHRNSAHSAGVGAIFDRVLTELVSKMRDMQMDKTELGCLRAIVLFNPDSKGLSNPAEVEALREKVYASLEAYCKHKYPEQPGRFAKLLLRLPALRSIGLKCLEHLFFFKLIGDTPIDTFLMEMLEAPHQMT
Experiment [7] deals with Thyroid hormone receptor beta (Homo sapiens) (UniProt P10828). In words: qHTS assay for small molecule agonists of thyroid hormone receptor beta signaling (AID 588545; calls by dose curve). The method, boiled down:
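Cells (2500/well) were seeded, incubated 4 hrs at 37 C, dosed with a compound series, incubated 18 hrs, loaded with CCF4 dye for 2 hrs at RT, then read for fluorescence. Data were scaled between DMSO (0%) and 10 nM T3 (100%).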

A short description of experiment [8]: qHTS assay for small molecule antagonists of retinoid X receptor alpha signaling (AID 588546).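 Note: cells stimulated with 9-cis-retinoic acid as agonist; % is set by controls: 0 for no effect and ±100 for the full control effect.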 The settings on record: HEK293T RXRa-UAS-bla, beta-lactamase ratio, antagonist mode; measured here: W530 green channel, cytotoxicity proxy. The method, boiled down: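 Beta-lactamase reporter inhibition, read as CCF4 fluorescence ratio (ex 405, em 460/530 nm) after 2 h at RT. HEK293T UAS-bla cells, 2500/well, were stimulated with 9-cis-RA at 500 or 100 nM final alongside test compound for 18 h at 37 C.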

Experiment [9] concerns the target Thyroid hormone receptor beta (Homo sapiens) (UniProt P10828). In words: qHTS assay for small molecule antagonists of thyroid hormone receptor beta signaling (AID 588547; active = well fitted inhibition curve with a large enough effect in the signal ratio, with a control signal flat, not every such curve was filed as active; the % refers to the signal ratio;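 note: cells stimulated with 0.4 nM T3 agonist during compound exposure; series mostly up to about 77 µM; % is set by controls: 0 for no effect and ±100 for the full control effect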). The note with it: TR-UAS-bla HEK293, beta-lactamase ratio, antagonist mode, 18 h. The method, boiled down: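 TR-UAS-bla GripTite HEK293 cells in 2% charcoal/dextran FBS medium were preincubated 4 h at 37 C, given compound (0.59 nM to 92 uM) plus 0.4 nM T3 (final) for 18 h, then CCF4 for 2 h at RT; Hill fit gave IC50.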

Experiment [10] concerns the target Voltage-gated inwardly rectifying potassium channel KCNH2 (Homo sapiens) (UniProt Q12809). In words: qHTS Assay for Small Molecule Inhibitors of the Human hERG Channel Activity (AID 588834).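 Note: top concentration of the series differs between compounds; % is set by controls: 0 for no effect and ±100 for the full control effect; lower thallium flux fluorescence means stronger hERG block; nearly all actives have a fitted effect of over 50% in size.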 The method in brief: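 Measured: FluxOR fluorescence after thallium stimulation in U2OS cells transduced with hERG by baculovirus. Compounds pre-incubated around 10 min; medium Opti-MEM with 2% FCS. AC50 from Hill equation.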

The nature of experiment [11]: qHTS assay for small molecule activators of the p53 signaling pathway (AID 651743; active = well fitted activation curve with a large enough effect in the signal ratio, not every such curve was filed as active; the % refers to the signal ratio; note: series mostly up to about 92 µM; % of control where 0% means no effect). The settings on record: HCT-116 p53RE-bla, beta-lactamase FRET ratio, 16 h; activation: stronger effect = higher value. The method in brief:
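Cell-based beta-lactamase reporter (p53 response elements, HCT-116 background). After a 5-hour preincubation, cells received compound for 16 hours at 37 C; substrate development ran 2 hours at room temperature.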

Experiment [12] is described as follows: qHTS assay for small molecule disruptors of the mitochondrial membrane potential - 1 hr assay (AID 651754; calls by dose curve; note: % is set by controls: 0 for no effect and ±100 for the full control effect; nearly all actives have a fitted effect of over 35% in size). The method in brief: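 HepG2 cells, attached overnight, were exposed to compound for 1 hr at 37C, then stained 30 min with a potentiometric dye. Ratio of red aggregate (590nm) to green monomer (535nm) fluorescence reports membrane potential; collapse shifts signal toward green.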

Experiment [13] is described as follows: qHTS assay for small molecule disruptors of the mitochondrial membrane potential - 5 hr assay (AID 651755; calls by dose curve; note: % is set by controls: 0 for no effect and ±100 for the full control effect; nearly all actives have a fitted effect of over 40% in size). The method in brief:
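HepG2 cells, attached overnight at 37C, were exposed to compound or DMSO for 5 hr at 37C, 5% CO2. Mito-MPS dye was then added for 30 min, and fluorescence read at 490/535 nm (monomers) and 540/590 nm (aggregates).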

The target of experiment [14] is Tumor necrosis factor (Homo sapiens) (UniProt P01375). Description: qHTS assay to identify small molecules that stimulate Tumor Necrosis Factor-alpha (TNF-alpha) secretion (AID 651757; active = well fitted curve in the direction sought with a large enough effect in the signal ratio; the % refers to the signal ratio; note: 0% is about no effect). The method in brief: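 THP-1 cells (3000/well) exposed to compounds 17 hrs at 37 C. Secreted TNF-alpha detected by HTRF with cryptate- and XL665-labeled anti-TNF-alpha antibodies after 3 hr at room temperature.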
Chain of Tumor necrosis factor (Homo sapiens) (P01375 whole entry, looked up): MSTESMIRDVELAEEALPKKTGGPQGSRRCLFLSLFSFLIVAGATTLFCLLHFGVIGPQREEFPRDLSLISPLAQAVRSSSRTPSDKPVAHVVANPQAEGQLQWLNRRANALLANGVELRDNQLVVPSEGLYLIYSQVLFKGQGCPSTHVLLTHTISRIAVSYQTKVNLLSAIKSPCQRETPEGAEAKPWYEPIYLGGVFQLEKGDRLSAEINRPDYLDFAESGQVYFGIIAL

The nature of experiment [15]: qHTS assay for environmental chemicals that activate the Aryl hydrocarbon Receptor (AhR) signaling pathway (AID 651777). Note: % of control where 0% means no effect; nearly all actives have a fitted effect of over 15% in size. The note with it: 1A2-DRE human hepatoma cells, luciferase, 24 h; activation: stronger effect = higher value. The method in brief: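 Quantitative HTS in stably transfected human liver-derived cells whose luciferase gene sits downstream of the CYP1A2 promoter and dioxin response element. After 24 hr exposure at 37 C, One-Glo luminescence was measured.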

Experiment [16] addresses Peroxisome proliferator-activated receptor alpha (Homo sapiens) (UniProt Q07869). Description: qHTS assay for small molecule agonists of the peroxisome proliferator-activated receptor alpha (PPARalpha) signaling pathway (AID 651778). Note: % of control where 0% means no effect. The note with it: PathHunter PPARalpha complementation, chemiluminescence, 6 h; stronger effect = higher value. The method in brief: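 Cells plated at 2,000/well and held overnight at 37 C, 5% CO2, then compound added by pin tool for 6 hr; after PathHunter detection reagent and 60 min at room temperature, chemiluminescence from enzyme complementation was read.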

Experiment [17] has as its target Nuclear receptor ROR-gamma (Homo sapiens) (UniProt P51449). Description: qHTS assay for small molecule antagonists of the retinoid-related orphan receptor gamma (ROR-gamma) signaling pathway (AID 651802).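 Note: luciferase reporter luminescence driven by ROR response element; series mostly up to about 92 µM; % is set by controls: 0 for no effect and ±100 for the full control effect; nearly all actives have a fitted effect of over 60% in size.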 The method in brief: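 CHO cells with TET-inducible ROR-gamma and RORE-luciferase reporter, dosed then doxycycline-induced. After 16 h at 37C, One-Glo luminescence read; decreased signal indicates antagonism.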

The nature of experiment [18]: qHTS assay for small molecule agonists of the antioxidant response element (ARE) signaling pathway measured by Nrf2-dependant transcriptional activity (AID 720636; active = well fitted curve in the direction sought with a large enough effect in the repeat runs; an effect the other way counts as inactive or inconclusive; note: % of control where 0% means no effect). The method, boiled down:
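Quantitative HTS format in HepG2 cells stably expressing an ARE-luciferase reporter; 16 hr compound treatment at 37 C, luciferase signal detected with ONE-Glo.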

Experiment [19] can be described thus: qHTS assay for small molecule antagonists of the retinoid-related orphan receptor gamma (ROR-gamma) signaling pathway - cell viability counter screen (AID 720652; active = well fitted curve in the direction sought with a large enough effect in the repeat runs; an effect the other way counts as inactive or inconclusive;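 note: series mostly up to about 92 µM; compound exposure lasted 16 hr before ATP read; % is set by controls: 0 for no effect and ±100 for the full control effect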). The method, boiled down:
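CHO cells carrying TET-inducible ROR and RORE-luciferase reporter, plated 5 hr, then dosed with compound plus doxycycline. After 16 hr at 37 C, viability read as intracellular ATP by CellTiter-Glo luminescence.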

Experiment [20] in a line: qHTS assay for cell viability of HEK293 cells (AID 743288). Note: % is set by controls: 0 for no effect and ±100 for the full control effect; nearly all actives have a fitted effect of over 50% in size. The settings on record: ATP luminescence (CellTiter-Glo), 18 h; max response: stronger effect = lower value. The method, boiled down: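 The Tox21 protocol used parental HEK293 cells treated for 18 h at 37 C with compounds delivered by pintool; ATP-coupled luminescence after 30 min at room temperature gave viability.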

Experiment [21] is described as follows: qHTS assay for cell viability of the p53RE-bla HCT-116 cell line (AID 743292). Note: % is set by controls: 0 for no effect and ±100 for the full control effect; nearly all actives have a fitted effect of over 55% in size. The method, boiled down: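 Viability of compound-treated p53RE-bla HCT-116 cells is taken from ATP-dependent luciferase luminescence. Treatment lasts 16 h at 37 C after a 5 h settling period; detection follows 30 min at room temperature.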
Experiment [22] concerns the target Nuclear receptor subfamily 1 group I member 2 (Rattus norvegicus) (UniProt Q9R1A7). Description: qHTS assay for small molecule activators of the rat pregnane X receptor (rPXR) signaling pathway (AID 651751; call rule not given here; note: 0% is about no effect). The note with it: rPXR reporter cells, luciferase (One-Glo), 24 h.
Experiment [23] is described as follows: qHTS assay for small molecule activators of the human pregnane X receptor (PXR) signaling pathway (AID 720659; call rule not given here; note: 0% is about no effect).

Records with an inconclusive call do not appear. Active and inactive are the calls of the source. Unless noted, calls come from the whole dose curve; as a rule, active = well fitted curve in the direction sought with a large enough effect; inconclusive = small, poorly fitted or top-dose-only effect, or another doubt; inactive = no such curve, though single readings can be large; an effect the other way counts as inactive or inconclusive.

Chain of Thyroid hormone receptor beta (Homo sapiens) (P10828 whole entry, looked up): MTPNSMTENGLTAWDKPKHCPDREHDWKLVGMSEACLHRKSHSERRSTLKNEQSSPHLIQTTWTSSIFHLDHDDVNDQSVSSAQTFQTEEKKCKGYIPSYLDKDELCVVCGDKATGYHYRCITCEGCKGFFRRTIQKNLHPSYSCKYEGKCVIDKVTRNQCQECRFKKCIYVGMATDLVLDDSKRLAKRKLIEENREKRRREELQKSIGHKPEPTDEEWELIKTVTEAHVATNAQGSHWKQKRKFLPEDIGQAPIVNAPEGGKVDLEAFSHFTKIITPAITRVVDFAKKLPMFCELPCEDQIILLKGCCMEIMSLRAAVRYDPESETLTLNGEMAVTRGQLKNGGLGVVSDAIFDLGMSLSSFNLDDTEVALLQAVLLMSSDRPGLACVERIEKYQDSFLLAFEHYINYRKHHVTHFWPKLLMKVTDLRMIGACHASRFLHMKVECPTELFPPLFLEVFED
Chain of Vitamin D3 receptor (Homo sapiens) (P11473 whole entry, looked up): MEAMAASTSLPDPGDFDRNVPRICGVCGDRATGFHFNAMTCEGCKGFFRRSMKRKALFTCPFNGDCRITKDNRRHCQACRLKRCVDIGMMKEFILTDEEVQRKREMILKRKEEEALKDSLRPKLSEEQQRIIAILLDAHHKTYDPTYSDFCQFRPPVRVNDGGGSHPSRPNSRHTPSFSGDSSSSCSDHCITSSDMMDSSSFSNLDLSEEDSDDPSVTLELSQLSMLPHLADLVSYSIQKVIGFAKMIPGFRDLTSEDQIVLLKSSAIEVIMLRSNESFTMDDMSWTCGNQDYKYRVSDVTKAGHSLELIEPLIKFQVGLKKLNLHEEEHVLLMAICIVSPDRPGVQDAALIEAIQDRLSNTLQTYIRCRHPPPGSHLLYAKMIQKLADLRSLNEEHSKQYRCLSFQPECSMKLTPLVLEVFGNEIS
Chain of Nuclear receptor ROR-gamma (Homo sapiens) (P51449 whole entry, looked up): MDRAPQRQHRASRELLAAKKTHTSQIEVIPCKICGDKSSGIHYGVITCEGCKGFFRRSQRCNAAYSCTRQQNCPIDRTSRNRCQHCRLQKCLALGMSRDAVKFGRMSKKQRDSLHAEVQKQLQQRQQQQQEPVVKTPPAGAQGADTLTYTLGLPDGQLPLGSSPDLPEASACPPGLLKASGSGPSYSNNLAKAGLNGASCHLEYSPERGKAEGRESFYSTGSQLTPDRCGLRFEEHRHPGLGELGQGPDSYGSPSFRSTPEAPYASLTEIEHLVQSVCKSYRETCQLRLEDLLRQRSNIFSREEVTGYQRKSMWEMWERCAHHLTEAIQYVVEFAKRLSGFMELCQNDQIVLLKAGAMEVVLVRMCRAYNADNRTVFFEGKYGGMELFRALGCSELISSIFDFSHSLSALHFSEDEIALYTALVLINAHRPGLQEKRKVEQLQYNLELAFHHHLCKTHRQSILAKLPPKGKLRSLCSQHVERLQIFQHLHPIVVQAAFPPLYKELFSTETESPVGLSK
Chain of Peroxisome proliferator-activated receptor alpha (Homo sapiens) (Q07869 whole entry, looked up): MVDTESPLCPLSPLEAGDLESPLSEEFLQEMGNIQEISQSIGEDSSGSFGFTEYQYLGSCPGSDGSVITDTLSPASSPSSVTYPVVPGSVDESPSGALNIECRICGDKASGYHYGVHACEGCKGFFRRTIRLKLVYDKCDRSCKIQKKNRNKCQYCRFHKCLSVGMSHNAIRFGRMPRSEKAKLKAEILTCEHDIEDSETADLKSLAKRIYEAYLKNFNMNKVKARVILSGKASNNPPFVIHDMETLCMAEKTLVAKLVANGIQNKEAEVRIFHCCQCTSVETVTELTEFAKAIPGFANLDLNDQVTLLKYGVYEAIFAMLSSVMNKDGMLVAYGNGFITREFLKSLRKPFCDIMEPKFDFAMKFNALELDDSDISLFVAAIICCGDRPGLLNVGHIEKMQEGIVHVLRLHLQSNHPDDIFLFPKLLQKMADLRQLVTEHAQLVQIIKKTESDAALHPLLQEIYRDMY
Chain of Voltage-gated inwardly rectifying potassium channel KCNH2 (Homo sapiens) (Q12809 whole entry, looked up): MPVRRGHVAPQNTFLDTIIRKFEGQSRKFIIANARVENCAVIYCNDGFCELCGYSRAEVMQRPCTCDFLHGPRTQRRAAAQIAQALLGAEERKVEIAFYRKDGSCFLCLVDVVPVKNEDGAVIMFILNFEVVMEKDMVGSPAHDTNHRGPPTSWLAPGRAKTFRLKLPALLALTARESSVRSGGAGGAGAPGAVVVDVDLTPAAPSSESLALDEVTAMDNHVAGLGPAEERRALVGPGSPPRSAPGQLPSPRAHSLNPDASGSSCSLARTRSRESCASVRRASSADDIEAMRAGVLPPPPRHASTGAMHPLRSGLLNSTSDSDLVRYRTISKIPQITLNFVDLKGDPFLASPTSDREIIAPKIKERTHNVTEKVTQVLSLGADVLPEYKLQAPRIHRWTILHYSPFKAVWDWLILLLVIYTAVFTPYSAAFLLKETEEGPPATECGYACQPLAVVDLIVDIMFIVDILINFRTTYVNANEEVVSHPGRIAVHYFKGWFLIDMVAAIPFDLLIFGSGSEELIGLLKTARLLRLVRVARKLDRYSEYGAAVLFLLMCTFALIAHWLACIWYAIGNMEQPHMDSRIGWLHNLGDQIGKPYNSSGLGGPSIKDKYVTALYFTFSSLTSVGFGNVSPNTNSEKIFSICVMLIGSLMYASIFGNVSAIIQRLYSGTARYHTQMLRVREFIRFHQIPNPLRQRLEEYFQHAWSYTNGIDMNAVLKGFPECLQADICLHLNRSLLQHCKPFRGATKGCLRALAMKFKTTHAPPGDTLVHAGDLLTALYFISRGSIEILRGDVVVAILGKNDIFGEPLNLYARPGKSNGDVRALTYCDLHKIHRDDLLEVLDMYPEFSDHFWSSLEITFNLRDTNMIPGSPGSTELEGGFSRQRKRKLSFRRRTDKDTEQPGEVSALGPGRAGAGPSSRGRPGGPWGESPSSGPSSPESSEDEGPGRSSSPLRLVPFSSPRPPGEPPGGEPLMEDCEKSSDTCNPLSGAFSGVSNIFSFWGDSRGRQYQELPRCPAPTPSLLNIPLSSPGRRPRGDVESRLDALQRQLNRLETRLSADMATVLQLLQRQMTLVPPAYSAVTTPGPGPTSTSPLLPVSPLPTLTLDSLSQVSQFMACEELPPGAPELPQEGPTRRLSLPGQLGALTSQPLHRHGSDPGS
Chain of Peroxisome proliferator-activated receptor gamma (Homo sapiens) (P37231 whole entry, looked up): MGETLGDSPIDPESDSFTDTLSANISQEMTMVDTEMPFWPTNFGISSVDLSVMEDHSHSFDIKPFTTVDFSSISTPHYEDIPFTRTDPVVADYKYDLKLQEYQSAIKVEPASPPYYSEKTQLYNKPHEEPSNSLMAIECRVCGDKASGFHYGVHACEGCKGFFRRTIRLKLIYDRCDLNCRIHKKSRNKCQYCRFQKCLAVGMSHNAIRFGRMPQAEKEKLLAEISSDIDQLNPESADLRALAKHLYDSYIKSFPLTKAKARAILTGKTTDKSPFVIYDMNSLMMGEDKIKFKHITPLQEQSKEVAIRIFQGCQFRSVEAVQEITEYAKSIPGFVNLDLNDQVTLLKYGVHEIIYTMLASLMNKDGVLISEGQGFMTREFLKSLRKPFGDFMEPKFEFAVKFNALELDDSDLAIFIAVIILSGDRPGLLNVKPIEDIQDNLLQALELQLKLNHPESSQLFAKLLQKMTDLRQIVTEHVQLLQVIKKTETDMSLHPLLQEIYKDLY
Chain of Nuclear receptor subfamily 1 group I member 2 (Rattus norvegicus) (Q9R1A7 whole entry, looked up): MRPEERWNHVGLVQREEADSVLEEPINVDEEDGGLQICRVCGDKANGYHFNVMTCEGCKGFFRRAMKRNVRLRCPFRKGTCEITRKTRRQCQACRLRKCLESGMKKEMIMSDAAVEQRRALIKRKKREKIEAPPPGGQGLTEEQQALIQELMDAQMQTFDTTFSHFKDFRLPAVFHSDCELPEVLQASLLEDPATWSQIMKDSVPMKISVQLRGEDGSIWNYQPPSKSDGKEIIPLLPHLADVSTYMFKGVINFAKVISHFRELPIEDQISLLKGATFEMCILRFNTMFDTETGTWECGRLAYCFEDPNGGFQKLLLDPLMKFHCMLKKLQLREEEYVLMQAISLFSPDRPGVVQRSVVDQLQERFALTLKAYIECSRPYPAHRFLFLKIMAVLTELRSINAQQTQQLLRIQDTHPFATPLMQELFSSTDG

As for `C=CC(=C)C`, the max response in experiment [1] is -16.7%; in [5], 8.28%; in experiment [8], -1.77%; in [16], 4.78% (inactive); in [20], 2.66% (inactive); in experiment [22], 11% (inactive). Besides, the compound was called inactive in experiment [2], in experiment [3], in [4], in experiment [7], in experiment [14] and in experiment [18]. Besides, the outcome in [23] was inactive. For the same compound, the Potency result in experiment [6], in experiment [10], in experiment [12], in experiment [13], in experiment [17] and in experiment [19] was “inactive” each time. For the same compound, the Potency entry in experiment [21] was “inactive”. Moreover, the activity change % (negative = inhibition) in [9] is 3.52% (inactive). Besides, the activation in experiment [11] is -2.92% (inactive); in experiment [15], -0.578% (inactive).
